Sampled rows, rich in hits. Any-hit rate of the full collection: about 1.2%.
Avidin fluor – green autofluorescence of compounds with avidin beads – biophysical, 488/530 nm, flow cytometry, artefact control, profiling panel. compound fluorescence 488/530 nm; active compounds read high. fluorescence (KMESF) at 10 µM. 220,000 compounds, 0.38% hits; in the data active means fluorescence above about 47
RGS8-Gao – RGS8-Galphao binding modulators, primary screen, biochemical, multiplexed bead flow cytometry | actives lie on both sides | Guanine nucleotide-binding protein G(o) subunit alpha (Homo sapiens), P09471 | response (percent of control binding), % at 10 µM | 220,000 compounds, 0.34% hits; in the data active means response below about 60% or above about 140%; inactive means in between;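 further: Galphao activated as the GDP aluminium fluoride complex binding bead-coupled RGS8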
Target sequence (P09471 whole entry, looked up): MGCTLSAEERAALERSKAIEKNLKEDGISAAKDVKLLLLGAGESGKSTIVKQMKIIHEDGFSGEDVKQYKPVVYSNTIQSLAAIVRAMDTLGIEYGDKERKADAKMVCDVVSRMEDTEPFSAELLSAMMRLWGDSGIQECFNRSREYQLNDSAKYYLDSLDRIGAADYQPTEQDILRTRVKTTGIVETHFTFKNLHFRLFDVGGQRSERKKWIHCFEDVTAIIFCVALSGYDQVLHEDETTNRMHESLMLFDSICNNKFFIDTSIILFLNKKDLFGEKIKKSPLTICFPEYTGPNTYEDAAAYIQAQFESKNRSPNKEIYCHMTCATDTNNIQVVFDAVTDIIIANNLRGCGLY
RGS16-Gao – modulators of RGS16 binding to Galphao, primary screen, biochemical, human proteins, multiplexed bead flow cytometry; Regulator of G-protein signaling 16 (Homo sapiens) + Guanine nucleotide-binding protein …; bead-based flow cytometry RGS16-Galphao binding, fluorescence; actives lie on both sides; binding response (% of control), % at 10 µM; 220,000 compounds, 0.38% hits;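 further: Galphao activated by GDP with aluminum fluoride before binding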
GSH fluor – compound fluorescence on glutathione beads, profiling panel, artefact control, biophysical, 488/530 nm, flow cytometry; GSH beads flow cytometry, compound fluorescence 488/530 nm; active compounds read high; fluorescence (KMESF) at 10 µM; 190,000 compounds, 0.25% hits; AID 1776, 2009; in the data active means fluorescence above about 89;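 further: glutathione beads carrying GST-tagged Bcl family fusion proteins plus one bare bead set; values are compound well signal with DMSO vehicle wells as background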
RGS7-Gao reg – RGS7-Galphao binding modulators, primary screen, biochemical, multiplexed bead flow cytometry. Guanine nucleotide-binding protein G(o) subunit alpha (Homo sapiens), P09471. 220,000 compounds, 0.35% hits. binding response (% of control), % at 10 µM. actives lie on both sides. AID 1439, 2008; in the data active means binding response below about 49% or above about 150%;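 further: fluorescent Galphao held in activated GDP-AlF4 state binding bead-coupled RGS7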
RGS4-Gao reg – modulators of RGS4 binding to Galphao, primary screen, biochemical, multiplexed bead flow cytometry; binding response (% of control), % at 10 µM; actives lie on both sides; 220,000 compounds, 0.33% hits; Guanine nucleotide-binding protein G(o) subunit alpha (Homo sapiens), P09471; in the data active means binding response below about 49% or above about 150%; inactive means in between;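 further: fluorescent Galphao activated with aluminum fluoride binding bead-coupled RGS4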
RGS4-Gao HTS – modulators of RGS–Galpha-o binding, primary screen, biochemical, multiplexed beads, flow cytometry, RGS4/7/8/16/19. shares compounds with RGS16-Gao. multiplexed bead flow cytometry. RGS4–Galpha-o binding response, % at 10 µM. 1,600 compounds, 99% hits. AID 1504, 2009;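 further: fluorescently labeled Galpha-o bound to GDP with aluminium fluoride binding biotinylated RGS beads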
Biotin-avidin – disruption of biotin probe capture by avidin, counter-screen for RGS protein interaction modulators, biochemical, flow cytometry, bead-based; streptavidin beads, fluorescein-biotin binding; 1,700 tested, under 10 active; inhibition, % at 10 µM; shares compounds with RGS16-Gao;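 active means inhibition above 50%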;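 further: median green fluorescence of gated singlet beads compared with DMSO control wells; 0% = DMSO wells and 100% = complete loss of bead fluorescence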
RGS8-Gao confirm – RGS8-Galphao binding modulators, confirmation, biochemical, multiplexed bead flow cytometry, single concentration; AID 1836, 2009; binding response (% of control), % at 10 µM; bead-based flow cytometry RGS8-Galphao binding, fluorescence; actives lie on both sides; 1,700 compounds, 3% hits; shares compounds with RGS16-Gao; in the data active means binding response below about 72% or above about 130%; inactive means in between;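 further: Galphao activated as GDP AlF4 complex before binding bead RGS8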
RGS7-Gao confirm – RGS7-Galphao binding modulators, confirmation, biochemical, multiplexed bead flow cytometry, single concentration; 1,700 compounds, 7.8% hits; shares compounds with RGS16-Gao; bead-based flow cytometry RGS7-Galphao binding; actives lie on both sides; response (percent of control binding), % at 10 µM; in the data active means response below about 75% or above about 130%; inactive means in between;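 further: fluorescent Galphao activated with GDP and aluminum fluoride binding bead-coupled RGS7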
RGS16-Gao single – modulators of RGS16-Galphao protein binding, confirmation, biochemical, single concentration, multiplexed bead flow cytometry. 1,700 compounds, 4% hits. response (% of control binding), % at 10 µM. bead-based flow cytometry; actives lie on both sides. AID 1838, 2009. shares compounds with RGS16-Gao; in the data active means response below about 74% or above about 130%; inactive means in between;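 further: Galphao activated as the GDP aluminium fluoride complex binding bead-coupled RGS16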
RGS4-Gao single – modulators of RGS4-Galphao protein binding, confirmation, biochemical, single concentration, multiplexed bead flow cytometry | shares compounds with RGS16-Gao | actives lie on both sides | binding response (% of control), % at 10 µM | 1,700 compounds, 4% hits | AID 1840, 2009; in the data active means binding response below about 74% or above about 130%; inactive means in between
RGS19-Gao single – regulators of RGS19-Galphao binding, confirmation, biochemical, single point, multiplexed bead flow cytometry; 1,700 compounds, 5% hits; bead-based flow cytometry RGS19-Galphao binding; actives lie on both sides; response (percent of control binding), % at 10 µM; shares compounds with RGS16-Gao; in the data active means response below about 50% or above about 160%; inactive means in between;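 further: 100% = no compound control and 0% = blank background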
Starred values were filed as active, the others as inactive; [ ] = remark or other dose. Unless noted, how the calls were made is not given here.

CCc1c(C)sc(NC(=O)c2cccs2)c1C(=O)OC(C)C was read as Avidin fluor 11, RGS8-Gao 101, RGS16-Gao 99, GSH fluor 28, RGS7-Gao reg 100 and RGS4-Gao reg 100.
CC(C)CCN1CCC(N)=NC1=O was read as Avidin fluor 26, RGS8-Gao 110, RGS16-Gao 191*[activator], GSH fluor 35, RGS7-Gao reg 217*[activator], RGS4-Gao reg 234*[activator], Biotin-avidin -2, RGS8-Gao confirm 115, RGS7-Gao confirm 104, RGS16-Gao single 116, RGS4-Gao single 107 and RGS19-Gao single 86.
For Cc1ccc(C(=O)NC(C#N)=C(Cl)Cl)cc1 the results were Avidin fluor 15, RGS8-Gao 98, RGS16-Gao 87, GSH fluor 10, RGS7-Gao reg 106 and RGS4-Gao reg 100.
Screening COc1ccc(C(=O)NCCc2nnc(SCC(=O)Nc3ccccc3F)n2C)cc1 returned Avidin fluor 80*, RGS8-Gao 100, RGS16-Gao 107, GSH fluor 21, RGS7-Gao reg 166*[activator], RGS4-Gao reg 111, RGS4-Gao HTS 111*, Biotin-avidin 1, RGS8-Gao confirm 100, RGS7-Gao confirm 95, RGS16-Gao single 98, RGS4-Gao single 98 and RGS19-Gao single 104.
Screening CCCc1nc2c([nH]1)c(=O)n(C)c(=O)n2C returned Avidin fluor 7, RGS8-Gao 102, RGS16-Gao 102, RGS7-Gao reg inconclusive and RGS4-Gao reg 101.
O=C(NCc1ccccc1Cl)c1ccc(-c2ccccc2)cc1 was read as Avidin fluor 6, RGS8-Gao 103, RGS16-Gao 98, GSH fluor 9, RGS7-Gao reg 102 and RGS4-Gao reg 101.

From PubChem BioAssay
